Data published in PubChem BioAssay (NCI).
This is part of a sample that, as a whole, favours compounds with a hit. Of some 83,000 tested, about 20% had one in any assay.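 Cell lines were cultured in 96-well plates, exposed to a single compound concentration, and assessed for percent growth 48 hours later.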 The source made the active and inactive calls. Rule for the calls: active = growth percent below 10; inactive = the rest.

Assays:
Experiment in all cases: NCI-60 one-dose screen, 48 h (100 = growth as untreated, 0 = no growth, -100 = all killed)
Conditions in all cases: 10 µM unless noted
HCT-15 colon = test system: HCT-15 colon
HT29 colon = test system: HT29 colon
SNB-75 CNS = test system: SNB-75 CNS
SNB-19 CNS = test system: SNB-19 CNS
U251 CNS = test system: U251 CNS
PC-3 prostate = test system: PC-3 prostate
SK-MEL-5 melanoma = test system: SK-MEL-5 melanoma
UACC-62 melanoma = test system: UACC-62 melanoma
LOX IMVI melanoma = test system: LOX IMVI melanoma
SK-MEL-28 melanoma = test system: SK-MEL-28 melanoma

Measured: growth

CCN1C(=O)/C(=C/N2N=C(c3ccc(Cl)cc3)CC2c2ccc(OC)cc2)SC1=S (stereo not drawn)
inactive: HCT-15 colon 87.8% | HT29 colon 79.8% | SNB-75 CNS 82.8% | SNB-19 CNS 92.9% | U251 CNS 81.9% | PC-3 prostate 78.6% | SK-MEL-5 melanoma 99.4% | UACC-62 melanoma 70.8% | LOX IMVI melanoma 84.5% | SK-MEL-28 melanoma 103%

C=C(C)[C@@H]1CC[C@]2(C(=O)NS(=O)(=O)c3ccccc3)CC[C@]3(C)[C@H](CC[C@@H]4[C@@]5(C)CC[C@H](OC(=O)NS(=O)(=O)c6ccccc6)C(C)(C)[C@@H]5CC[C@]43C)[C@@H]12
inactive: HT29 colon 20.8% | SNB-75 CNS 45.3% | SNB-19 CNS 14.4% | U251 CNS 13%
active: HCT-15 colon 5.41% | PC-3 prostate 7.83% | SK-MEL-5 melanoma -24.6% | UACC-62 melanoma -83.1% | LOX IMVI melanoma 4.7% | SK-MEL-28 melanoma -16.3%

CCNCCCn1c2c(c3ccc(Cl)cc3c1=O)C(=O)c1cc(OC)cnc1-2
inactive: SNB-75 CNS 19.4% | SNB-19 CNS 28.8% | PC-3 prostate 40% | SK-MEL-5 melanoma 18.3% | UACC-62 melanoma 14.4% | SK-MEL-28 melanoma 70.5%
active: HCT-15 colon -58.2% | HT29 colon -76.3% | U251 CNS -93.8% | LOX IMVI melanoma -71.1%

COCc1nc(NS(=O)(=O)c2ccc(N)cc2)nc(C)c1Br
inactive: HCT-15 colon 97.7% | HT29 colon 88.6% | SNB-75 CNS 89.4% | SNB-19 CNS 108% | U251 CNS 103% | PC-3 prostate 101% | SK-MEL-5 melanoma 102% | UACC-62 melanoma 101% | LOX IMVI melanoma 94.1% | SK-MEL-28 melanoma 105%

Cc1cc(N)cc(C)c1-c1c(Br)cc(N)cc1Br
inactive: HCT-15 colon 32% | SNB-19 CNS 37.4% | U251 CNS 22.2% | PC-3 prostate 23.2% | SK-MEL-5 melanoma 21% | UACC-62 melanoma 48.9% | LOX IMVI melanoma 16% | SK-MEL-28 melanoma 44.5%
active: HT29 colon 9.08% | SNB-75 CNS 2.44%

COc1ncnc2[nH]cc(CN3CCN(c4ccc(F)cc4)CC3)c12
inactive: HCT-15 colon 104% | HT29 colon 91.2% | SNB-75 CNS 100% | SNB-19 CNS 102% | U251 CNS 99.2% | PC-3 prostate 100% | SK-MEL-5 melanoma 103% | UACC-62 melanoma 106% | SK-MEL-28 melanoma 114%

CCCCCCCCCCCCCC1=NC(C)(C)CN1C(C)C
inactive: SNB-19 CNS 28.9%
active: HCT-15 colon -65.1% | HT29 colon -57.5% | SNB-75 CNS -41.1% | U251 CNS -63.5% | PC-3 prostate -37.6% | SK-MEL-5 melanoma -86.7% | UACC-62 melanoma -70.8% | SK-MEL-28 melanoma -73%

C=C(COC(C)=O)[C@H]1CC/C(C)=C/CC/C(C)=C/CC[C@@]2(C)O[C@H]2C1
inactive: HCT-15 colon 96% | HT29 colon 108% | SNB-75 CNS 109% | SNB-19 CNS 106% | U251 CNS 98.3% | PC-3 prostate 129% | SK-MEL-5 melanoma 108% | UACC-62 melanoma 99.6% | LOX IMVI melanoma 94.6% | SK-MEL-28 melanoma 104%

O=C(/C=C/c1ccccc1Br)c1cccc(OCCCCOc2cccc(C(=O)/C=C/c3ccccc3Br)c2)c1
inactive: HCT-15 colon 81.6% | HT29 colon 89.3% | SNB-75 CNS 79.7% | SNB-19 CNS 90.8% | U251 CNS 77% | PC-3 prostate 92% | SK-MEL-5 melanoma 98.7% | UACC-62 melanoma 78.8% | LOX IMVI melanoma 86.4% | SK-MEL-28 melanoma 102%

Cc1ccccc1NC(=O)c1sc2nc3c(cc2c1N)C(=O)CCC3
inactive: HCT-15 colon 32.8% | HT29 colon 21.1% | SNB-75 CNS 13.1% | SNB-19 CNS 46.1% | U251 CNS 49% | PC-3 prostate 30.3% | SK-MEL-5 melanoma 18.6% | UACC-62 melanoma 36.9% | SK-MEL-28 melanoma 52.8%

NC(N)=NC1CCCCC1
inactive: HCT-15 colon 103% | HT29 colon 97.1% | SNB-75 CNS 107% | SNB-19 CNS 104% | U251 CNS 89.9% | PC-3 prostate 89.8% | SK-MEL-5 melanoma 107% | UACC-62 melanoma 99.6% | SK-MEL-28 melanoma 109%

CCCCCCCC/C=C\CCCCCCCC(=O)OCCCCCC
inactive: HCT-15 colon 101% | HT29 colon 109% | SNB-75 CNS 117% | SNB-19 CNS 112% | U251 CNS 97.1% | PC-3 prostate 91.5% | SK-MEL-5 melanoma 108% | UACC-62 melanoma 110% | LOX IMVI melanoma 98.8% | SK-MEL-28 melanoma 122%

Fc1ccc(-c2nc(-c3ccc(-c4nc5ccc(F)cc5[nH]4)cc3)no2)cc1
inactive: HCT-15 colon 86.1% | HT29 colon 84.7% | SNB-75 CNS 57.6% | SNB-19 CNS 82.5% | U251 CNS 82.9% | PC-3 prostate 68.7% | SK-MEL-5 melanoma 74.4% | UACC-62 melanoma 75.5% | LOX IMVI melanoma 43.5% | SK-MEL-28 melanoma 80.5%

N=c1nc(N2CCCCC2)cc(N)n1O
inactive: HCT-15 colon 97% | HT29 colon 107% | SNB-75 CNS 93.5% | SNB-19 CNS 99.8% | U251 CNS 101% | PC-3 prostate 103% | SK-MEL-5 melanoma 94.8% | UACC-62 melanoma 104% | SK-MEL-28 melanoma 111%

COc1ccc2[nH]cc(C3(c4c[nH]c5ccc(OC)cc45)C(=O)Nc4ccc(Cl)cc43)c2c1
inactive: HCT-15 colon 69.1% | HT29 colon 44.9% | SNB-75 CNS 39.7% | SNB-19 CNS 82.3% | U251 CNS 72.2% | PC-3 prostate 15% | SK-MEL-5 melanoma 89.2% | UACC-62 melanoma 73% | LOX IMVI melanoma 45% | SK-MEL-28 melanoma 95.3%

CCC(=O)OCc1ccc(OC)cc1
inactive: HCT-15 colon 108% | HT29 colon 102% | SNB-75 CNS 104% | SNB-19 CNS 100% | U251 CNS 97.3% | PC-3 prostate 88.1% | SK-MEL-5 melanoma 108% | UACC-62 melanoma 105% | LOX IMVI melanoma 98% | SK-MEL-28 melanoma 111%

COc1cc(/C=N/NC(=O)Cn2c(-c3ccc(C)o3)nc3ccccc32)ccc1OCc1ccccc1
inactive: HCT-15 colon 74.1% | HT29 colon 87.2% | SNB-75 CNS 83.2% | SNB-19 CNS 79.6% | U251 CNS 88.5% | PC-3 prostate 63.1% | SK-MEL-5 melanoma 76.6% | UACC-62 melanoma 77.8% | SK-MEL-28 melanoma 99.1%

CCN(CC)CCCC(C)Nc1ccnc2ccc(Oc3ccccc3)cc12 (stereo not drawn)
active: SK-MEL-5 melanoma -89% | SK-MEL-28 melanoma -6.8%
inactive: HCT-15 colon 49.6% | HT29 colon 38.6% | SNB-75 CNS 73.2% | SNB-19 CNS 89.4% | U251 CNS 63.5% | PC-3 prostate 84.9% | UACC-62 melanoma 31.7%

CCCCCCCCCCCCCC
inactive: HCT-15 colon 106% | SNB-75 CNS 72.4% | PC-3 prostate 88.1% | SK-MEL-5 melanoma 108% | LOX IMVI melanoma 94.9% | SK-MEL-28 melanoma 106%

C=C1C[C@@]2(C)C(CC[C@]3(C)C2CC=C2C4CC(C)(C)C[C@@H](OC(=O)/C(C)=C\C)[C@]4(C(=O)O)CC[C@]23C)C(C)(C)C1=O (stereo partly drawn)
inactive: SNB-75 CNS 52.5% | SNB-19 CNS 27.6% | SK-MEL-5 melanoma 26.4%
active: HCT-15 colon -16.7% | HT29 colon -20.1% | U251 CNS -47.9% | PC-3 prostate -6.78% | UACC-62 melanoma -12.6% | SK-MEL-28 melanoma 2.5%

Cc1cccc2nc3ccccc3c(Nc3ccc(NS(C)(=O)=O)cc3)c12
inactive: HCT-15 colon 37.2% | HT29 colon 46% | SNB-75 CNS 68.3% | SNB-19 CNS 59.7% | U251 CNS 15.8% | PC-3 prostate 66.7% | SK-MEL-5 melanoma 48.3% | UACC-62 melanoma 63.4% | SK-MEL-28 melanoma 73%

COc1cc2c(cc1OC)-c1cc(OC)c(OC)cc1C(CN(C)C)C2 (stereo not drawn)
active: SNB-75 CNS -56.2% [100 µM] | SNB-19 CNS 7.08% [100 µM]
inactive: HCT-15 colon 78.2% [100 µM] | HT29 colon 78.4% [100 µM] | PC-3 prostate 56.3% [100 µM] | SK-MEL-5 melanoma 73.4% [100 µM] | UACC-62 melanoma 20.4% [100 µM] | LOX IMVI melanoma 71.1% [100 µM] | SK-MEL-28 melanoma 41.4% [100 µM]

COc1ccc(/C=C/c2nc(NCCCN(C)C)c3ccccc3n2)cc1
active: U251 CNS -48.4%
inactive: HCT-15 colon 86.6% | HT29 colon 11.5% | SNB-75 CNS 42.8% | SNB-19 CNS 100% | SK-MEL-5 melanoma 32.3% | UACC-62 melanoma 104% | SK-MEL-28 melanoma 77.5%

COC(=O)[C@H](Cc1cn(C)cn1)NC(=O)[C@H](CC(C)C)NC(=O)Nc1cc(C(F)(F)F)cc(C(F)(F)F)c1
active: HCT-15 colon -96.6% [100 µM] | HT29 colon -89.6% [100 µM] | SNB-75 CNS -100% [100 µM] | SNB-19 CNS -97.9% [100 µM] | PC-3 prostate -95.1% [100 µM] | SK-MEL-5 melanoma -95.4% [100 µM] | UACC-62 melanoma -99.3% [100 µM] | LOX IMVI melanoma -86.6% [100 µM] | SK-MEL-28 melanoma -100% [100 µM]

COC(=O)c1ccc2c(c1)nc(-c1cc3ccccc3[nH]c1=O)n2-c1cc(C(C)(C)C)[nH]n1
active: HT29 colon 7.39%
inactive: HCT-15 colon 78.2% | SNB-75 CNS 101% | SNB-19 CNS 35% | U251 CNS 39.7% | PC-3 prostate 53% | SK-MEL-5 melanoma 74.9% | UACC-62 melanoma 51.2% | SK-MEL-28 melanoma 84.1%

CCN(CC)c1ccc(/C=N/N=C(N)N)cc1
active: HT29 colon 9.78%
inactive: HCT-15 colon 41.2% | SNB-75 CNS 40.2% | SNB-19 CNS 73.6% | U251 CNS 46.9% | PC-3 prostate 30.7% | SK-MEL-5 melanoma 40.2% | UACC-62 melanoma 48.4% | SK-MEL-28 melanoma 61.7%

COc1cc(C2C(C#N)=C(N)Oc3cc4c(cc32)OCO4)cc2c1OCO2 (stereo not drawn)
active: HT29 colon 9.21% | SNB-75 CNS -9.64%
inactive: HCT-15 colon 21.5% | SNB-19 CNS 45.7% | U251 CNS 28.4% | PC-3 prostate 27.9% | SK-MEL-5 melanoma 19.8% | UACC-62 melanoma 30.7% | SK-MEL-28 melanoma 41.7%

CCCCCc1c(C)[nH]c(/C=C2\N=C(c3ccc[nH]3)C=C2Oc2ccc(OC)cc2)c1C
active: HCT-15 colon -93.8% [100 µM] | HT29 colon -64% [100 µM] | SNB-75 CNS -91.6% [100 µM] | SNB-19 CNS -83.1% [100 µM] | PC-3 prostate -25.7% [100 µM] | SK-MEL-5 melanoma -73.6% [100 µM] | UACC-62 melanoma -93.5% [100 µM] | SK-MEL-28 melanoma -86.9% [100 µM]
